Some test systems named below: DU-145 prostate; K-562 leukemia; MALME-3M melanoma; MDA-MB-231 breast; RXF 393 renal; SF-268 CNS; SF-295 CNS; SF-539 CNS; UACC-257 melanoma; M14 melanoma; HCT-15 colon; HT29 colon; SNB-75 CNS; SNB-19 CNS; U251 CNS; PC-3 prostate; SK-MEL-5 melanoma; UACC-62 melanoma; LOX IMVI melanoma; SK-MEL-28 melanoma.
Common to all, as to experiment: NCI-60 one-dose screen, 48 h (100 = growth as untreated, 0 = no growth, -100 = all killed)
Holding throughout (conditions): 10 µM unless noted

The panel holds about 83,000 compounds, 20% with a hit somewhere; the sample as a whole holds those more often.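 Cells were grown in 96-well plates and exposed to the test compound at a single concentration for 48 hours; results are reported as percent growth, with values below 10 considered active.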 Unmarked numbers belong to inactive results. Activity calls are given as the source filed them.

On to `N#Cc1c(-c2cccs2)c(C#N)c(=O)n(Cc2nc3ccccc3[nH]2)c1N`, for which the growth in the assay on DU-145 prostate was 111%; in the assay with K-562 leukemia, 101%; in the assay with MALME-3M melanoma it was 107%; with MDA-MB-231 breast, 82.4%; with RXF 393 renal it was 94.4%; in the assay with SF-268 CNS, 104%. In addition, the growth in the assay on SF-295 CNS was 107%; with SF-539 CNS, 97.7%; in the assay on UACC-257 melanoma, 110%; in the assay on M14 melanoma, 98.4%; with HCT-15 colon, 98.2%; in the assay with HT29 colon it was -93% (active). Further, the growth in the assay on SNB-75 CNS is 78.7%; in the assay on SNB-19 CNS it was 101%; in the assay on U251 CNS it was 94.2%; with PC-3 prostate, 97.4%; with SK-MEL-5 melanoma, 95.1%; in the assay on UACC-62 melanoma, 90.5%. The growth was 100% in the assay with LOX IMVI melanoma and 110% in the assay with SK-MEL-28 melanoma.
Turning to `CC[C@]12C=CCN3CC[C@]4(C(=C(C(=O)OC)C1)Nc1cc5c(cc14)[C@@H]1[C@H](O5)[C@@H](O)[C@@]4(CC)CC(C(=O)OC)=C5Nc6cc(O)ccc6[C@@]56CCN1C46)C32` (stereo not given in full), the growth with DU-145 prostate is 22%; in the assay on K-562 leukemia, 3.36% (active); in the assay with MALME-3M melanoma, 19.3%; with MDA-MB-231 breast, 21%; in the assay with RXF 393 renal it was -40.2% (active); with SF-268 CNS, 6.98% (active). The growth is 8.14% (active) with SF-295 CNS; 4.2% (active) in the assay on SF-539 CNS; 21.8% in the assay on UACC-257 melanoma; 15.7% in the assay on M14 melanoma; -44.6% (active) in the assay with HCT-15 colon; 4.53% (active) in the assay on HT29 colon. The growth in the assay on SNB-75 CNS is -2.38% (active); in the assay with SNB-19 CNS, 23.4%; with U251 CNS, 8.74% (active); with PC-3 prostate it was 20.8%; with SK-MEL-5 melanoma, -41.5% (active); in the assay on UACC-62 melanoma, 19%. The values for the growth with LOX IMVI melanoma and with SK-MEL-28 melanoma were -83.8% (active) and 17.4%, respectively.
Consider `O=C1C(SCc2ccccc2)=C(Cl)CN1c1ccccc1`, for which the growth is 102% in the assay on DU-145 prostate; 62% with K-562 leukemia; 94.6% in the assay on MALME-3M melanoma; 93.1% in the assay with MDA-MB-231 breast; 105% in the assay on RXF 393 renal; 105% with SF-268 CNS. Further, the growth was 97.8% in the assay with SF-295 CNS; 95% in the assay on SF-539 CNS; 106% with UACC-257 melanoma; 97.7% with M14 melanoma; 95.8% with HCT-15 colon; 106% in the assay on HT29 colon. Moreover, the growth in the assay on SNB-75 CNS was 92.2%; in the assay on SNB-19 CNS, 96.2%; in the assay on U251 CNS, 101%; in the assay with PC-3 prostate, 109%; in the assay with SK-MEL-5 melanoma it was 99.4%; in the assay with UACC-62 melanoma, 93.1%. The growth with LOX IMVI melanoma was 42.8%; in the assay on SK-MEL-28 melanoma it was 98.9%.
For the compound `COc1cc(-c2nc(-c3ccccc3)[nH]c2-c2ccnc(NCCCNS(=O)(=O)c3cccc(F)c3)n2)ccc1F`, the growth with DU-145 prostate is 87.1%; with K-562 leukemia it was 63.6%; with MALME-3M melanoma it was 95.6%; in the assay on MDA-MB-231 breast it was 94.3%; in the assay on RXF 393 renal, 92.2%; with SF-268 CNS it was 89.1%. The growth with SF-295 CNS was 102%; with SF-539 CNS it was 98.6%; in the assay with UACC-257 melanoma, 115%; with M14 melanoma, 93.3%; with HCT-15 colon it was 72.7%; in the assay with HT29 colon, 83.2%. In addition, the growth is 112% in the assay with SNB-75 CNS; 107% with SNB-19 CNS; 95.9% in the assay on U251 CNS; 62.9% with PC-3 prostate; 92% with SK-MEL-5 melanoma; 99.8% with UACC-62 melanoma. Further, the growth with LOX IMVI melanoma was 86.2%; in the assay with SK-MEL-28 melanoma, 100%.
As to `CCOc1cccc(/C(N)=N/C(N)=N/c2nc3ccccc3s2)c1`, the growth in the assay on DU-145 prostate was 83.4%; with K-562 leukemia, 77.3%; in the assay with MALME-3M melanoma, 115%; in the assay on MDA-MB-231 breast it was 74.3%; with RXF 393 renal it was 110%; in the assay with SF-268 CNS, 86.5%. Moreover, the growth in the assay on SF-295 CNS is 37.7%; with SF-539 CNS, 104%; in the assay with UACC-257 melanoma it was 113%; in the assay with M14 melanoma it was 93.2%; in the assay on HCT-15 colon, 49.9%; with HT29 colon it was 106%. The growth with SNB-75 CNS was 87.9%; in the assay on SNB-19 CNS, 87.8%; in the assay with U251 CNS, 58.3%; in the assay with PC-3 prostate, 46.4%; in the assay on SK-MEL-5 melanoma, 92.2%; in the assay on UACC-62 melanoma, 81.4%. In addition, the growth was 13.2% in the assay with LOX IMVI melanoma and 105% in the assay on SK-MEL-28 melanoma.
As to `C#CCN(C)CCCOc1ccc(NCc2ccc(/C=C/C(=O)NO)cc2)cc1Cl`, the growth in the assay on DU-145 prostate is 13.7%; in the assay on K-562 leukemia it was 15.3%; with MALME-3M melanoma, 4.84% (active); in the assay on MDA-MB-231 breast it was 16.1%; with RXF 393 renal, -56.2% (active); in the assay on SF-268 CNS, 12.9%. Moreover, the growth was -65.5% (active) in the assay with SF-295 CNS; -7.77% (active) in the assay on SF-539 CNS; 21% in the assay on UACC-257 melanoma; 0.456% (active) with M14 melanoma; 8.05% (active) in the assay on HCT-15 colon; 8.52% (active) with HT29 colon. Besides, the growth is 9.93% (active) in the assay on SNB-75 CNS; 8.74% (active) in the assay on SNB-19 CNS; -13.3% (active) in the assay with U251 CNS; 19% in the assay with PC-3 prostate; -87.2% (active) in the assay with SK-MEL-5 melanoma; -53.7% (active) in the assay with UACC-62 melanoma. For the same compound, the growth is -69.5% (active) in the assay with LOX IMVI melanoma and -14.4% (active) with SK-MEL-28 melanoma.
Turning to `N#C/C(=N\Nc1ccc(F)cc1)C(=O)Nc1cc(-c2ccccc2)nn1-c1ccccc1`, the growth in the assay on DU-145 prostate was 22.9%; in the assay on K-562 leukemia it was 12.8%; with MALME-3M melanoma it was -17% (active); with MDA-MB-231 breast, -6.26% (active); with RXF 393 renal, -2.63% (active); in the assay on SF-268 CNS, 14.5%. Moreover, the growth in the assay on SF-295 CNS was 2.07% (active); in the assay on SF-539 CNS, 8.69% (active); with UACC-257 melanoma, -13.5% (active); with M14 melanoma, 18.3%; in the assay with HCT-15 colon, 8.61% (active); in the assay with HT29 colon, 8.84% (active). The growth was -5.46% (active) with SNB-75 CNS; 5.24% (active) with SNB-19 CNS; 8.65% (active) in the assay with U251 CNS; 7.13% (active) with PC-3 prostate; -51.4% (active) in the assay with SK-MEL-5 melanoma; 4.43% (active) in the assay with UACC-62 melanoma. The growth is 12.5% with LOX IMVI melanoma and 22.1% in the assay on SK-MEL-28 melanoma.
